Measurements from PubChem BioAssay (NCI).
About 79,000 compounds went through this panel and 15% of them were active in at least one assay; those are over-represented in the sample as a whole. Values without a mark were called inactive. Activity calls are given as the source filed them. Rule as the data show it: active = growth inhibition above about 70%; inactive = the rest.

Experiments:
[1] = NCI Yeast Anticancer Drug Screen. Data for the rad50 strain (AID 155);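 also: 0% = growth of vehicle-only cultures of the same strain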; details: S. cerevisiae rad50 strain growth inhibition; at 50.0 µM; hits give high values
Method in brief: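 Cells are treated with compound, grown, and their growth is then scored against vehicle-only cultures of the same repair-deficient yeast strain.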

[2] = NCI Yeast Anticancer Drug Screen. Data for the mec2-1 strain (AID 157); details: S. cerevisiae mec2-1 strain, at 50.0 µM, hits give high values
Method in brief: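 Growth inhibition is read against vehicle-treated controls after compound exposure of the mec2-1 yeast strain, which is defective in DNA damage repair or cell cycle control.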

[3] = NCI Yeast Anticancer Drug Screen. Data for the sgs1 mgt1 strain (AID 161);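 also: 0% = growth of cultures given vehicle only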; details: S. cerevisiae sgs1 mgt1 strain, at 50.0 µM, hits give high values
Method in brief: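 Compounds are added to genetically altered yeast, and growth is compared with cultures given vehicle alone to give percent inhibition.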

[4] = NCI Yeast Anticancer Drug Screen. Data for the cln2 rad14 strain (AID 165);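 also: 0% = growth equal to vehicle treated cultures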; details: S. cerevisiae cln2 rad14 strain, at 50.0 µM, hits give high values
Method in brief: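 Growth inhibition, relative to vehicle-treated controls, is the read-out. The test organism is a yeast strain with defined genetic alterations, cln2 rad14.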

[5] = NCI Yeast Anticancer Drug Screen. Data for the bub3 strain (AID 167); details: S. cerevisiae bub3 mutant strain, at 50.0 µM, hits give high values
Method in brief: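 Part of a panel of yeast mutants defective in DNA damage repair or cell cycle regulation. Each strain is grown with compound, and inhibition is calculated relative to solvent-treated cultures.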

[6] = NCI Yeast Anticancer Drug Screen. Data for the mlh1 rad18 strain (AID 175); details: S. cerevisiae mlh1 rad18 strain growth inhibition; at 50.0 µM; hits give high values
Method in brief: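 Cells of a genetically altered yeast strain, deficient in DNA damage repair, were treated with compound. Their growth was then compared with that of vehicle-treated cultures to give inhibition.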

SMILES | growth inhibition [1] | growth inhibition [2] | growth inhibition [3] | growth inhibition [4] | growth inhibition [5] | growth inhibition [6]
N#C/C(N)=C(/C#N)N=Cc1ccccc1 | 15.9% | 21.3% | 8.4% | -64.4% | 7.2% | 18.9%
N#CC(=O)Nc1cccc(Cl)c1 | -13.1% | -8.05% | -16.4% | -19.7% | -3.05% | -0.15%
COc1cc([C@H]2Oc3cc([C@H]4Oc5cc(O)cc(O)c5C(=O)[C@@H]4O)ccc3O[C@@H]2CO)ccc1O | 3.15% | 0.55% | 11.8% | -36.4% | 15.5% | 6.05%
O=C1c2ccccc2C(=O)c2c(O)cc([N+](=O)[O-])cc21 | 18.2% | 3.05% | 11.7% | 6.05% | 14.2% | -1.5%
Nc1cc(C(=O)O)c(O)c(Cl)c1O | 31.3% | 7.05% | 12.3% | 21.6% | 4.5% | 29.8%
COCCCNc1nc(N)c(C#N)c(C#N)c1C#N | 4.3% | -6.15% | 2.85% | 3.45% | 19.3% | 22.2%
c1ccc(CN[C@]23C4C5CC6C7C5C2C7[C@@](NCc2ccccc2)(C64)N3Cc2ccccc2)cc1 (stereo partly specified) | 2.7% | -1.05% | -11.8% | -37.4% | -0.85% | 5.25%
CCOC(=O)C1=C(Nc2ccc(F)cc2)C(=O)N(CC)C1 | 1.3% | -15.3% | 24.4% | -6.45% | 19.9% | 21.4%
O=C(Nc1nc(C23CC4CC(CC(C4)C2)C3)cs1)c1cc2ccc(O)cc2oc1=O | 0.7% | 15.8% | 3.55% | 21.9% | 0.2% | -16.6%
COc1cc(NCCCCCCNCC(C)C)c2nccc(C)c2c1 | 53.1% | 44.5% | 62.8% | 18.1% | 37.6% | 21.6%
Cc1ccc(S(=O)(=O)N/N=C/c2ccsc2)cc1 | 20.6% | 13.3% | 27.9% | 18.8% | 23% | 33%
O=S1(=O)c2ccccc2N(O)C2=NCCN21 | -50.1% | -46.7% | -65.8% | -6.35% | -30.9% | -33.9%
CNC(=S)NNC(=O)c1ccncc1 | 11.4% | 10.7% | 13.6% | 18.6% | -0.65% | 13.3%
O=C(c1ccccc1)c1cccnc1 | -10.6% | -18.3% | -17.4% | -25.1% | -45.2% | -35.4%
Cc1cc(OCC(=O)O)c(C)cc1Cl | -21.6% | -17.1% | -12.5% | -0.25% | -7.5% | -13.6%
CCOc1ccc(OCC)c(NC(C)=O)c1 | -1.95% | 4.05% | 3.95% | 5.5% | 13.8% | -3.6%
CC1=C/C(=N\N(C)C)C(C(O)(C(F)(F)F)C(F)(F)F)C(C)(C)C1 (stereo unspecified) | 4.75% | -19.1% | -10.4% | 9.35% | -14.7% | -13%
COC1(OC)C(c2ccco2)C(C#N)(C#N)C1(OC)OC (stereo unspecified) | -5.65% | -1.95% | -8.05% | -38% | -4.85% | -0.9%

SMILES | growth inhibition [1] | growth inhibition [2] | growth inhibition [3] | growth inhibition [4] | growth inhibition [5] | growth inhibition [6]
CN1CCc2[nH]nc(-c3n[nH]c4c3CN(C)CC4)c2C1 | 15.8% | 0.85% | 10.5% | -0.05% | -8.6% | 13.6%
C[C@@H]1CN(c2ccccc2)C[C@H](C)OS(=O)O1 (stereo partly specified) | 2.65% | -1.95% | -12.8% | -16.6% | -6.95% | -0.7%
O=C1CSC(=S)N1Nc1ccccc1 | 2.45% | -22.2% | 22.2% | 3.15% | -15.8% | -10.1%
O=C(NCCCCCCNC(=O)Nc1cccc(C(F)(F)F)c1)Nc1cccc(C(F)(F)F)c1 | -9.65% | -13.7% | -4.05% | -19.1% | 2.4% | 8.8%
Nc1nc(N)nc(CCCCc2nc(N)nc(N)n2)n1 | -28.1% | -16% | -14.3% | -15.7% | -59.5% | -21.5%
CC1(C)C2CCC1(C)C1(C2)OC(CCl)CS1 (stereo unspecified) | 7.4% | -13.8% | 14.1% | 4.3% | 22.4% | 8.4%
COc1cc(/C=C/C=C2\CC/C(=C\C=C\c3ccc(O)c(OC)c3)C2=O)ccc1O | 10.2% | 18.4% | 31.4% | 37.7% | 29.5% | -9.1%
Cc1ccc(S(=O)(=O)OCC2CCC(=O)N2)cc1 (stereo unspecified) | 20.4% | -13.2% | 0.5% | -3.15% | -3.9% | 27.1%
COC(=O)/C=C(\C)CC/C=C(\C)CCC1OC1(C)C (stereo unspecified) | 11.9% | 44.1% | 84.7% (active) | 57.3% | 77.5% (active) | 81.1% (active)
O=C(Cc1ccccc1)NCc1ccc(Cl)cc1 | 3.75% | 18.2% | 34.1% | -5.7% | 41.1% | 27.4%
CC1(C)CC(=O)N(Nc2ccccc2)C1=O | -8.55% | -7.6% | -8.8% | -7.35% | -12.7% | -13.7%
NNC(=O)N/N=C1\C(=O)N(c2ccc(Cl)c(Cl)c2)C(=O)C(=O)C1c1nc2ccccc2s1 (stereo unspecified) | 41.4% | 5.95% | 26.9% | 13.3% | 0% | 26.4%
C[C@@]12CCC(=O)c3coc(c31)C(=O)c1cc3c(cc12)C(=O)C=CC3=O | 92% (active) | 93.2% (active) | 93.2% (active) | 91.4% (active) | 92.2% (active) | 91.9% (active)
Cc1cc2c(C)nn(Cc3ccccc3)c2c(C(=O)O)c1C | 10.6% | 7.05% | 1.15% | 2.95% | 9.95% | 26.8%
O=S(=O)(O)c1cccc(/C(=N\Nc2ccccn2)c2ccccn2)c1 | 44% | 25.9% | 59.8% | 40.5% | 51.5% | 45.4%
Nc1ncnc2c1c1c(=O)[nH]c(=O)[nH]c1n2C1OC(CO)C(O)C1O (stereo unspecified) | -1.95% | 1.8% | 7.35% | 2.15% | -7.55% | -44.5%
COc1cc2nncc(SCc3ccc(Cl)cc3Cl)c2cc1OC | 16.9% | 2.9% | -1.65% | 23.8% | 1.2% | 8.25%
Cc1ccccc1OCC1COCN(C(C)(C)CO)CO1 (stereo unspecified) | -11.1% | -4.5% | -5.5% | 7.9% | -13.9% | 16.8%
